Measurements reported in the OligoGym collection.

What follows are sequences tested against CAMK2N1 (assay: pooled miR-30 sensor sort-seq; sequence = guide strand). Settings: shRNA.
Further: reference of the scale not given here.

Row | Sequence | sensor-assay potency score (higher = more potent)
1 | ATCTTCAATAACAACCCGCTTG | -0.788
2 | TTCAGCACGTCATCAATCCTAT | -0.353
3 | TTTCAGCACGTCATCAATCCTA | -0.00921
4 | AATAACAACCCGCTTGCTCCGG | -0.79
5 | TATCATCTTCAATAACAACCCG | -0.355
6 | TTCAATAACAACCCGCTTGCTC | 0.0759

These sequences were tested against CAMKV in the same assay as above. Settings: shRNA.

Row | Sequence | sensor-assay potency score (higher = more potent)
7 | TATCTGTCAGTCACCTCCGATG | -0.879
8 | ATATCTGTCAGTCACCTCCGAT | -0.99
9 | TCACTGATGACAATCTTCGAGT | -1.01
10 | TTAAACATACTGCCCTACCTTT | -0.684
11 | TTGCCTGTCGTCTTGTCCTTGG | -0.405
12 | TTGAACTGAGCAGAAAATCTGC | 0.22
13 | TATAGTTCTTCTTGTCGCCCAG | -0.36
14 | TAACACAAATAACAGGGTCTTA | -0.811
15 | TTTCATTGTTGAACTGAGCAGA | 0.188
16 | TTCTGGAACTTCTTGCAGGTGT | -0.129
17 | TTATAGTTCTTCTTGTCGCCCA | 0.464
18 | TTGCTTGTGTCTCGCTCCGAGT | -1.54

What follows are sequences tested against CAMSAP1L1 in the same assay as above. Settings: shRNA.

Row | Sequence | sensor-assay potency score (higher = more potent)
19 | TACACTCTCGTTATCACCCGTG | 0.34
20 | TTCTGCTTTTTGATCATCCTTA | -0.157
21 | TACTTTTTCTATACTGACCATT | -0.4
22 | TTTTGCAGCATCACTCTTGAGA | -0.108
23 | TACTGTATCCATATCTTCCATT | -0.745
24 | TTGTTCATGACAACAGAGCTTA | 0.195
25 | TTGTATTATGTGCTTATTGGAT | -0.942
26 | TTATCCAGTACATGACAGCGTC | -0.641
27 | TTGATTTCTTCAGTTTCTGGGC | -0.439
28 | TTCAACAGGTACATCAGCCTTT | 0.426
29 | TTCACCACTTCAAACCACCAGA | -0.595

The sequences below were run against CAPNS2 in the same assay as above. Settings: shRNA.

Row | Sequence | sensor-assay potency score (higher = more potent)
30 | TATACTGAGCTGCTGCAGCCTC | -0.467
31 | TATCTCCATCTTCATTAGCATA | -1.87
32 | TAGACACTTGAATCAGGCCATC | -1.43
33 | TAAAATTCACAATTCCTCCAAC | -0.361
34 | TAATTCAGCAGTAAAAGGCAGC | -0.377
35 | TCTATCTCTATCCAGAGACTTG | -1.33
36 | ATGACAGACACAATGCTCCGGC | -0.17
37 | TTTGTTGAGAATATTCATCAGA | -0.0355
38 | TAAAATCCATATCTCCATCTTC | -0.0154
39 | TTGATAGACACTTGAATCAGGC | -0.108
40 | TTTGTGCTTAGAAAGGACTTTG | -0.468
